Screening data: PubChem BioAssay, National Center for Advancing Translational Sciences (NCATS)
Sampled rows, rich in hits. Any-hit rate of the full collection: about 19%.
HT1080 IDH1KD tx = qHTS for induction of synthetic lethality in tumor cells producing 2HG: qHTS for the HT-1080-IDH1KD cell line | HT-1080 IDH1 knockdown viability, ATP luminescence, 48 h | Potency, µM (top dose mostly 46.1 µM), for the others: at the highest dose activity, negative = toxicity, hits mostly cytotoxic | actives 2% (n = 360,000) | AID 686971, 2013;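 further: potency means the concentration at half of the fitted maximal effect; 0% = DMSO wells and -100% = cell-free medium wells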
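Assay cells: HT-1080 with IDH1 knockdown, 750 per well, RPMI/5% FBS. Exposure: 48 h at 37 °C following 2 h pre-incubation. Read: CellTiter-Glo luminescence; fitted concentration-response, curve class assigned.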
IL1B secr inh = qHTS for Inhibitors of Inflammasome Signaling: IL-1-beta AlphaLISA Primary Screen; THP-1 LPS/ATP IL-1B secretion, AlphaLISA, 16 h; stronger effect = lower value; actives 4.7% (n = 360,000); activity change, % at 57.5 µM; in the data active means activity change below about -50%; inconclusive means mostly about -30% to -49%
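Secreted IL-1B measured by AlphaLISA bead assay after 16 h compound exposure of THP-1 cells; compounds (final up to 57.5 uM) added 1 h before LPS (250 ng/mL) and ATP (1.25 mM) stimulation; lower signal means less secretion.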
HT1080NT lethal = qHTS for induction of synthetic lethality in tumor cells producing 2HG: qHTS for the HT-1080-NT fibrosarcoma cell line; HT-1080-NT fibrosarcoma viability, CellTiter-Glo ATP luminescence, 48 h; Potency, µM (series often up to 46.1 µM), inactives show at the highest dose activity, negative = less viability, hits mostly cytotoxic; actives 1.6% (n = 360,000); AID 686970, 2013;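 further: NT is the 2HG producing partner of a matched IDH1 knockdown line; potency means the concentration at half of the fitted maximal effect; 0% = DMSO-treated cells and -100% = media-only wells without cells; nearly all actives have a fitted effect of over 55% in size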
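Toxicity toward the 2HG-producing NT line was scored as %Activity, normalised to DMSO and no-cell wells, from CellTiter-Glo luminescence after 48 hours' treatment.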
TDP1 cell CPT = qHTS for Inhibitors of human tyrosyl-DNA phosphodiesterase 1 (TDP1): qHTS in cells in presence of CPT. actives 12% (n = 420,000). Potency, µM (doses to about 46.2 µM), for inactives: at the top dose activity change, negative = growth inhibition, actives largely listed as inhibitors. chicken DT40 Tdp1-/-;hTDP1 cells + 20 nM CPT, ATP luminescence, 48 h. AID 686979, 2013; further: potency means the concentration at half of the fitted maximal effect; nearly all actives have a fitted effect of over 55% in size
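Chicken DT40 Tdp1-/- cells complemented with human TDP1, 400 cells/well, exposed to compounds plus 20 nM camptothecin for at least 48 h at 37 C; viability read as ATP content by CellTiter-Glo luminescence.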
DT40 TDP1 no CPT = qHTS for Inhibitors of human tyrosyl-DNA phosphodiesterase 1 (TDP1): qHTS in cells in absence of CPT; Potency, µM (doses to about 46.2 µM), for the others: at the highest dose activity change, negative = growth inhibition, hits mostly inhibitors; actives 15% (n = 420,000); DT40 Tdp1-/- hTDP1 cells, no CPT, ATP luminescence, 48 h; further: potency means the concentration at half of the fitted maximal effect; nearly all actives have a fitted effect of over 55% in size
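A cellular qHTS used chicken DT40 cells lacking endogenous Tdp1 but carrying stably transfected human TDP1. Compounds were applied without camptothecin, and cell growth kinetics were judged by ATP-dependent luminescence after ≥48 hr.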
* = called active by the depositor; ? = inconclusive; / = no result shown; [ ] = another dose, or the depositor's remark. Unless noted, the call rests on the fitted dose curve; in most records, active means well fitted curve in the direction sought with a large enough effect; inconclusive means small, poorly fitted or top-dose-only effect, or another doubt; inactive means no such curve, though single readings can be large; an effect the other way counts as inactive or inconclusive. Unless noted, on the % scale 0 is the no-effect control and ±100 the full control effect.

SMILES | HT1080 IDH1KD tx | IL1B secr inh | HT1080NT lethal | TDP1 cell CPT | DT40 TDP1 no CPT
CCN(CC)CCCN(C(=O)c1cccs1)c1nc(-c2ccc(OC)cc2)cs1 | ? | ? | ? | 18µM* | 21µM*
Cc1cc(/C=C2/NC(=O)NC2=O)c(C)n1C | 2% | 18 | 0% | ? | ?
O=C(NCc1ccc(Cl)cc1)c1ccc(Cn2c(=O)c3cccn3c3cccnc32)cc1 | / | / | / | 8% | 9%
COc1cc2nc(C3CCC3)nc(N3CCN(c4ccccn4)CC3)c2cc1OC | 1% | -99* | 8% | 9.2µM* | 9.2µM*
Cc1ccc(-n2ncc3c(N4CCC(C(N)=O)CC4)ncnc32)c(C)c1 | 0% | -18 | -4% | ? | 1%
OCCNCCOc1ccccc1-c1ccccc1 | -8% | ? | -17% | -16% | -24%
COc1ccc(C(=O)N(C)[C@H]2C[C@H]3c4[nH]c5ccccc5c4CCN3C[C@H]2[C@H](C)O)cc1 | 7% | 8 | 12% | ? | -65%
Cc1cccc(NC(=S)N=Nc2c(O)n(CN3CCOCC3)c3ccccc23)c1C | -25% | 36 | -13% | 5.8µM* | 5.8µM*
CCOC(=O)/C=C(\C)Sc1cc(=O)oc2ccccc12 | 16µM* | -52* | 15µM* | 23µM* | 21µM*
Cc1ccc2nc(-c3ccc4c(c3)NC(=O)CO4)cn2c1 | 11% | 21 | 27% | 0% | ?
COc1cccc(-c2nnc(SCC(=O)N3CCOCC3)o2)c1 | 8%[9.24 µM] | 15 | 3% | -20% | -23%
Cc1ccc(S(=O)(=O)NC(=O)C2(C)CCN2C(=O)C2(c3ccc(Cl)cc3)CCC2)cc1 (stereo unspecified) | 1% | 28 | -5% | -9% | -8%
O=C(/C=C/c1ccc(S(=O)(=O)N2CCOCC2)cc1)N1CCN(c2ccc(F)cc2)CC1 | -8% | -2 | 0% | 7.3µM* | 3.7µM*
CCOC(=O)COc1ccc2ccccc2c1/C=C/[N+](=O)[O-] | 4.1µM* | -92* | 7.3µM* | 5.2µM* | 3.7µM*
CCCN1CCCc2cc(CN(CCCN3CCOCC3)C(=O)Nc3ccc(Cl)c(Cl)c3)ccc21 | / | / | / | 26µM* | 7.3µM*
CC(C)(C)c1nnc(NC(=O)Nc2ccc(Cl)cc2)s1 | 6% | 4 | 0% | ? | 16µM*
CC(C)(C)C(=O)O/N=C(\N)Cc1ccc(-c2csnn2)cc1 | -21% | ? | -14% | ? | ?
COC(=O)c1cccc(C(=O)N2CCc3c(cnc(C)c3CNC(=O)c3ccsc3)C2)c1 | / | / | / | -14%[9.04 µM] | 1%
COc1ccc(C#Cc2c(-c3ccsc3)oc3ccc(-c4cc(OC)c(OC)c(OC)c4)cc23)cc1 | -2% | 19 | -2% | -9% | -9%
O=C(COC(=O)c1cccc(C(=O)OCC(=O)c2ccc(Br)cc2)n1)c1ccc(Br)cc1 | -1% | -8 | 2% | 16µM* | ?
COc1cc(C)c(CNC2CCCCC2)cc1C | 0%[9.24 µM] | -2 | -3% | -2% | -15%
Cc1ccc(/C=C/c2onc(C)c2S(=O)(=O)N2CCC(C(=O)Nc3cccc(C#N)c3)CC2)cc1 | / | / | / | 3.3µM* | 3.7µM*
CCOc1cc(C(N)=O)cc(Br)c1OC | 10% | -13 | -4% | 23µM* | 16µM*
CCc1ccc(Nc2nc(C)cc(C)c2C(N)=O)cc1 | 1% | 10 | 1% | ? | 6.5µM*
CCOc1ccc(-c2c(=O)n(OCc3ccccc3Br)c3ccccc3[n+]2[O-])c(OCC)c1 | 1% | 6 | -1% | ? | 23µM*
O=C(O)C1C(c2ccccc2)c2ccccc2C(O)C1CO (stereo unspecified) | 0% | -15 | 2% | -4% | ?
